Rab9 promoter act = activators of Rab9 promoter; Huh7 Rab9 promoter-luciferase reporter, luminescence, 24 h; Potency, µM (series often up to 9.22 µM), without a hit: at the top dose activation, negative = inhibition, usual class: activators; 2.8% of 320,000 active; also: % of control where 0% means no effect; nearly all actives have a fitted effect of over 60% in size
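Huh7 cells stably carrying Rab9 promoter–luciferase reporter, plated 1500 cells/well, compound added after 2 h and incubated 24 h at 37 °C; luciferase luminescence then read after 10 min with detection reagent.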
ELG1 repair inh = ELG1-dependent DNA repair inhibition; HEK293T ELG1-luciferase reporter, luminescence, 16 h; DNA damage induced by 5-fluorouridine; Potency, µM (doses to about 46.1 µM), inactives show at the highest dose activity change, negative = inhibition, actives largely listed as inhibitors; 2.3% of 330,000 active; AID 504467; also: % is scaled to controls: 0 for no effect and ±100 for the full control effect; nearly all actives have a fitted effect of over 55% in size
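HEK293T cells expressing luciferase-tagged ELG1 (2,000/well) received 5-Fluorouridine plus compound or DMSO for 16 hr at 37 °C. Luciferase was read by ONE-Glo luminescence after 30 min at room temperature.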
FLuc counter = inhibits or activates purified firefly luciferase, miR-21 counter-screen | P08659 | Potency, µM (top dose mostly 57.5 µM), for inactives: at the highest dose activity change, negative = inhibition, usual class: inhibitors | 6.9% of 360,000 active | purified FLuc, Km substrates, luminescence inhibition | AID 588342;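 also: plate controls were vehicle for no effect and reference inhibitor for full effect; nearly all actives have a fitted effect of over 55% in size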
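Purified P. pyralis luciferase, 10 nM final, with Km-level 10 uM D-luciferin and 10 uM ATP in 50 mM Tris acetate pH 7.5, 10 mM Mg acetate, 0.01% Tween-20, 0.05% BSA; 6-point qHTS titration about 60 µM downward; luminescence read.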
ELG1 genotox = inducers of genotoxicity in HEK293T ELG1-luciferase cells. HEK293T ELG1-luciferase reporter, luminescence, 16 h. Potency, µM (top dose mostly 46 µM), without a hit: at the top dose activity change, positive = activation, actives largely listed as activators. 1.3% of 330,000 active. AID 504466; also: % of control where 0% means no effect; nearly all actives have a fitted effect of over 60% in size
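Luminescence read-out: rising ELG1-luciferase signal, reflecting elevated ELG1 protein under genetic stress, flags genotoxic compounds. Cells were treated for 16 hr at 37 °C before ONE-Glo detection.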
NPC1 promoter act = NPC1 promoter activation | Huh7 NPC1 promoter luciferase reporter, 24 h | Potency, µM (series often up to 9.22 µM), without a hit: top-dose activation, usual class: activators | 2.4% of 320,000 active; also: % of control where 0% means no effect; nearly all actives have a fitted effect of over 60% in size
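Stably transfected Huh7 (NPC1 promoter→luciferase), 1500 cells/well in Opti-MEM + 10% FBS, 2 h settle, then compound 24 h at 37 °C. Luminescence after 10 min with Amplite reagent.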
SMN2 splice up = SMN2 splice variant enhancement; Potency, µM (series often up to 46.1 µM), for the others: at the highest dose activity change, positive = activation, actives largely listed as activators; 2.8% of 210,000 active; HEK293 SMN2-luciferase splicing reporter, luminescence, 30-36 h; AID 1458; also: % of control where 0% means no effect; nearly all actives have a fitted effect of over 55% in size
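HEK293 cells carry an SMN2 minigene-luciferase reporter in which exon 7 inclusion puts luciferase in frame. Cells were seeded at 2000 cells/well, attached for 10-12 hours, then exposed to compounds for 30-36 hours at 37C before ONE-Glo luminescence.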
ELG1 FLuc counter = luciferase inhibition in cell-free luciferin readout for ELG1 hits; cell-free firefly luciferase luminescence counter-screen, ViewLux; AID 624247; 3% of 350 active; Potency, µM (titrated, usually from 46.1 µM), inactives show at the highest dose activity change, negative = inhibition, hits mostly inhibitors; shares compounds with ELG1 repair inh; also: % is scaled to controls: 0 for no effect and ±100 for the full control effect
ELG1 Luc conf = inhibits ELG1-dependent DNA repair in HEK293T cells, confirmed; Potency, µM (doses to about 46.1 µM), for the others: top-dose activity change, negative = inhibition, most hits filed as inhibitors; shares compounds with ELG1 repair inh; 68% of 670 active; HEK293T ELG1-luciferase levels, luminescence; cells co-treated with 5-fluorouridine; also: % is scaled to controls: 0 for no effect and ±100 for the full control effect; nearly all actives have a fitted effect of over 55% in size
ELG1 MMS Luc = inhibits ELG1-dependent repair under MMS stimulation in HEK293T cells | 53% of 670 active | Potency, µM (highest dose often 46.1 µM), inactives show at the top dose activity change, negative = inhibition, most hits filed as inhibitors | AID 624249 | HEK293T luciferase-tagged ELG1 level, MMS stimulated | shares compounds with ELG1 repair inh; also: % is scaled to controls: 0 for no effect and ±100 for the full control effect; nearly all actives have a fitted effect of over 60% in size
ELG1 5FU viab = confirmation of ELG1 repair inhibitors: viability with 5FU; 670 tested, under 10 active; shares compounds with ELG1 repair inh; Potency, µM (highest dose often 46.1 µM), without a hit: at the top dose activity change, negative = viability loss, usual class: cytotoxic; AID 624250; cell viability with 5-FU, ELG1-dependent repair;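 also: ELG1-luc HEK293T cells cotreated with 5-fluorouridine at 10 µM final; viability measured 16 h after compound addition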
ELG1 MMS viab = confirmation of ELG1 repair inhibitors: viability with MMS | Cell viability with MMS, ELG1-dependent DNA repair | Potency, µM (doses to about 46.1 µM), without a hit: at the top dose activity change, negative = viability loss, most hits filed as cytotoxic | shares compounds with ELG1 repair inh | AID 624251 | 33% of 670 active;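 also: ELG1-luc HEK293T cells co-treated with 10 µM MMS; viability read 16 h after compound addition; % is scaled to controls: 0 for no effect and ±100 for the full control effect; nearly all actives have a fitted effect of over 60% in size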
ELG1 unstim viab = unstimulated viability counter-screen for ELG1 repair hits; shares compounds with ELG1 repair inh; cell viability counter-screen, unstimulated, luminescence; Potency, µM (highest dose often 45.9 µM), for the others: top-dose activity change, negative = loss of viability, actives largely listed as cytotoxic; 8% of 900 active; AID 624252;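 also: compound exposure lasted 16 hours before reading; % is scaled to controls: 0 for no effect and ±100 for the full control effect; nearly all actives have a fitted effect of over 55% in size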
FLuc biochem = firefly luciferase inhibition counter-screen; 10% of 350 active; Potency, µM (doses to about 57.5 µM), for the others: top-dose activity, negative = inhibition, actives largely listed as inhibitors; shares compounds with ELG1 repair inh; purified firefly luciferase, luminescence counter-screen; also: % is scaled to controls: 0 for no effect and ±100 for the full control effect
Numbers without * were called inactive; u = inconclusive; x = no result shown. Hits are enriched below; roughly 9.2% of the tested compounds scored in any of these assays. Calls follow the shape of the dose curve; as a rule, active = well fitted curve in the direction sought with a large enough effect; inconclusive = small, poorly fitted or top-dose-only effect, or another doubt; inactive = no such curve, though single readings can be large; an effect the other way counts as inactive or inconclusive. Potency is read from the fitted curve at half-maximal effect.

SMILES	Rab9 promoter act	ELG1 repair inh	FLuc counter	ELG1 genotox	NPC1 promoter act	SMN2 splice up	ELG1 FLuc counter	ELG1 Luc conf	ELG1 MMS Luc	ELG1 5FU viab	ELG1 MMS viab	ELG1 unstim viab	FLuc biochem
CC(=O)Oc1ccc(-c2nc(-c3ccccc3)no2)cc1	x	x	x	x	x	x	x	x	x	x	x	u	x
COc1cc2c(cc1OC)C1C(=O)c3c(O)cc4c(c3OC1CO2)C=CC(C)(C)O4 (configuration not stated)	x	x	x	x	x	-81%	-4%	u	0.4µM*	-8%	0.4µM*	u	-3%
Cc1cc(O)cc2c(=O)c3ccccc3sc12	-1%	u	u	-3%	0%	5%	x	x	x	x	x	x	x
Cc1noc(C)c1COc1ccc(C(=O)NCc2cccs2)cc1	x	11%	x	11%	x	x	x	x	x	x	x	x	x
COc1ccc(N(C)C(=O)c2cn(CC(C)C)c(=O)c3cc(OC)c(OC)cc23)c(OC)c1	-2%	1.5µM*	1%	0%	1%	x	5%	1.8µM*	-17%	u	-1%	u	6%
CCn1nc(C(=O)Nc2nc(-c3ccccn3)cs2)c2ccccc2c1=O	-10%	4.1µM*	0%	-3%	-9%	x	x	4.4µM*	7.9µM*	-3%	13µM*	u	x
CCCCNC(=O)CCc1c(C)nc2nc(-c3cc(OC)cc(OC)c3)nn2c1C	9%	2.3µM*	0%	1%	0%	24%	x	u	1%	u	u	8%	x
O=C1c2cc(F)ccc2-n2c1nc1ccccc1c2=O	-35%	0.18µM*	-7%	-8%	-40%	x	5%	20µM*	1.1µM*	-11%	1.8µM*	u	-16%
CN(C)c1ccc(/C=C/C=N/Nc2nc(N3CCOCC3)nc(N3CCOCC3)n2)cc1	-9%	8%	1%	12%	-3%	4%	x	x	x	x	x	x	x
CC(=O)Nc1nnc(SCC(=O)N2C(C)CCCC2C)s1 (configuration not stated)	-3%	10%	0%	5%	-2%	x	x	x	x	x	x	x	x

Screening results (PubChem BioAssay)
